Screening results as filed in PubChem.
VLA-4 inh: inhibition in human VLA-4 binding assay, primary screen, VLA-4 allosteric modulator project, MLPCN library, flow cytometry, VLA-4 expressing cells; Integrin alpha-4 (Homo sapiens), P13612; ligand binding flow cytometry; inhibition, % (about 7 µM as worked out from the volumes in the protocol); 330,000 tested, 0.2% active; AID 2557, 2010; in the data active = inhibition above about 50%
APOBEC3A inh: APOBEC3A ssDNA deaminase inhibitors, primary screen, selectivity assay for APOBEC3G inhibitor project, biochemical, FAM/TAMRA oligo cleavage fluorescence | DNA dC->dU-editing enzyme APOBEC-3A (Homo sapiens), P31941 | recombinant A3A, FAM/TAMRA ssDNA deamination fluorescence | inhibition, % at 20 µM | 330,000 tested, 0.41% active;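 active = at least 40% inhibition at 20 µM here, with at most 30% in a related deaminase screen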
Target sequence (P31941 whole entry, looked up): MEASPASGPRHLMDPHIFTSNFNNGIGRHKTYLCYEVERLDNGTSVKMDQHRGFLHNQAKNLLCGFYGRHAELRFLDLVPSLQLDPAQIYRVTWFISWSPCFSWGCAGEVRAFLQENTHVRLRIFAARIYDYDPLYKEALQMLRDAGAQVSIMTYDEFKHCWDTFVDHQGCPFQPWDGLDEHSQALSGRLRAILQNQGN
A3G deaminase: APOBEC3G DNA deaminase inhibitors, primary screen, biochemical, fluorescence, single-stranded DNA substrate, uHTS | recombinant A3G, ssDNA deamination FAM/TAMRA fluorescence | inhibition, % at 20 µM | 330,000 tested, 0.28% active;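 active = inhibition of at least 40% at 20 µM, with no more than 30% in the related APOBEC3A deaminase screen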
Target sequence (Q9HC16 whole entry, looked up): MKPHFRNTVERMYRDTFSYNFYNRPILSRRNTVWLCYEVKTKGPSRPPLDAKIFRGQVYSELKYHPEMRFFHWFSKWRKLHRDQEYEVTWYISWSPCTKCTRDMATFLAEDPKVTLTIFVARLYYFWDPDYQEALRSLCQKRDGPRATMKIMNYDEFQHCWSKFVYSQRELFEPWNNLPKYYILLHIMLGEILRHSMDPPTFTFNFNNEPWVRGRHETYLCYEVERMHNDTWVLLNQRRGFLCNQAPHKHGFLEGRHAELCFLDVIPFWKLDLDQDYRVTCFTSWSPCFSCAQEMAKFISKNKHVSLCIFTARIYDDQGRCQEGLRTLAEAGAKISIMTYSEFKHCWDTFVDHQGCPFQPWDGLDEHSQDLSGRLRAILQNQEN
MIN6 prolif: inducers of MIN6 beta-cell proliferation, primary screen, ATP luminescence, uHTS; 330,000 tested, 0.29% active; AID 2380, 2010; proliferation, % at 10 µM; MIN6 cells proliferation, ATPlite luminescence, 48 h; cells starved in 0.2% serum; 100% = growth in 10% serum;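 active = compounds whose signal lies at least 3.5 SD above the mean of all wells on their plate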
NRP1-CendR mod: modulators of CendR peptide binding to NRP-1, primary screen, biochemical, fluorescence polarization, uHTS. AID 602438, 2012. FAM-RPARPAR peptide binding to NRP-1. 360,000 tested, 0.85% active. inhibition, % at 25 µM;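 active = inhibition or corrected inhibition above about 18%, plus a signal ratio from 0.5 to 1.5, limit read from the data, passing the limit was not always enough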
Large screens that a line does not name were inactive. In the library only some 1.8% were active in any assay of this set; here they are far more common.

CN(CCOc1ccc(Cl)cc1)c1ccc(S(=O)(=O)N2CCCCC2)cn1	NRP1-CendR mod 18.7
COc1ccc(Nc2nc(N)c([N+](=O)[O-])c(N3CCOCC3)n2)cc1	none
O=C(O)c1ccc(N2CCCCCC2)c(N2C(=O)c3ccccc3C2=O)c1	NRP1-CendR mod 26
CC(C)CC(COCc1ccc([N+](=O)[O-])cc1)N1CCN(C(=O)c2ccc(C(F)(F)F)cc2)CCC1=O (centres undefined)	NRP1-CendR mod 23
Cc1ccc(C)c(S(=O)(=O)NCc2ccc(C(=O)N3CCC(Cc4ccccc4)CC3)cc2)c1	NRP1-CendR mod 45
COc1ccc(C(=O)Nc2nc(C)cc(C)n2)cc1	none
CC1Cc2cc(/C(O)=C3/C(=O)C(=O)N(CCCn4ccnc4)C3c3ccc(F)cc3)ccc2O1 (centres undefined)	none
CCN1C(=O)[C@H]2[C@@H](c3ccc(-c4ccc(F)cc4)cc3)N[C@@](CC(C)C)(C(=O)OC)[C@H]2C1=O	none (no result: VLA-4 inh)
CS(=O)(=O)Nc1ccc(C(=O)Nc2ccccc2-c2ccccc2)cc1	NRP1-CendR mod 27
Fc1ccc(NC(=S)Nc2cccc3ccccc23)cc1	NRP1-CendR mod 28.4
Cc1cccc(COCC(CC(C)C)N2CCN(C(=O)c3ccc(C(F)(F)F)cc3)CCC2=O)c1 (centres undefined)	none
COc1ccc(-c2cccc(C3CC=CC4C3C(=O)N(Cc3ccccc3)C4c3ccc4ccccc4c3)c2)cc1 (centres undefined)	NRP1-CendR mod 28.1
CCCOc1ccc(C(=O)CCC(=O)OCC(=O)N(C)c2c(N)n(Cc3ccccc3)c(=O)[nH]c2=O)cc1	none
CN(C(=O)COC(=O)c1cnc(Cl)c(Cl)c1)C1CCS(=O)(=O)C1 (centres undefined)	none
Cc1ccccc1NC(=O)Cn1c(C)nc2ccc(NC(=O)C3CC3)cc2c1=O	none
N#CCS(=O)(=O)c1ccccc1	NRP1-CendR mod 23.7
COc1ccccc1N1C(=NC(=O)CCc2ccccc2)SC2CS(=O)(=O)CC21 (centres undefined)	none
CCCCC1CCC(C(=O)NC2CCS(=O)(=O)C2)CC1 (centres undefined)	NRP1-CendR mod 38
CCOc1cc(C2C(C#N)=C(N)Oc3n[nH]c(-c4ccncc4)c32)cc([N+](=O)[O-])c1O (centres undefined)	NRP1-CendR mod 31.6
CCOC(=O)C1CCN(C(=O)c2ccccc2CCc2ccccc2)CC1	none
Cc1cccc(C)c1NC(=O)c1cccc2c1C(=O)N(C1CCCCC1)C2	none
Cc1cc(=O)oc2cc(NS(=O)(=O)c3ccc(F)cc3)ccc12	NRP1-CendR mod 37
COc1ccc(C(=O)NCCNC(=O)c2cnccn2)cc1OC	none
CCO[C@@H]1OC(C(=O)NC2CC2)=C[C@H](C(C)(C)C)[C@H]1CCCO	NRP1-CendR mod 23
CCCCn1c(N)c(-c2nc3ccccc3o2)c2c([N+](=O)[O-])nn(CC)c(=O)c21	none
CCC(=O)Nc1c(-c2ccc(Cl)cc2)c(=O)c2ccccc2n1C	none
CCOC(=O)c1cnc(-c2ccccc2)nc1Oc1ccccc1	none
COc1ccc(NC(=O)Cn2c(=O)oc3cc(S(=O)(=O)N4CCCC4)ccc32)c(OC)c1	none
O=C(COC(=O)c1ccc(N2CCCC2=O)cc1)c1ccccc1	NRP1-CendR mod 28.3
O=C(CSCc1ccc(Br)cc1)N=Nc1c(O)[nH]c2ccccc12	MIN6 prolif 8.7
CCCCN(C(=O)c1cccc(S(=O)(=O)N(CC)c2ccccc2)c1)c1c(N)n(CCCC)c(=O)[nH]c1=O	none (no result: VLA-4 inh, APOBEC3A inh, A3G deaminase, MIN6 prolif)
CC(=O)c1ccc(S(=O)(=O)N2CCN(CC(=O)Nc3ccccc3C(=O)NC3CC3)CC2)cc1	NRP1-CendR mod 17
Cc1cc(N2CCN(C(C(=O)NC3CCCC3)c3ccc(-c4ccccc4)cc3)CC2)c2ccccc2n1 (centres undefined)	none (no result: VLA-4 inh, APOBEC3A inh, A3G deaminase, MIN6 prolif)
O=C(CN(c1cccc(Br)c1)S(=O)(=O)c1ccccc1)N/N=C/c1cc([N+](=O)[O-])ccc1O	NRP1-CendR mod 50
COc1ccc(-c2csc(NC(CO)c3nc4ccccc4n3CCCO)n2)cc1 (centres undefined)	NRP1-CendR mod 26.1
COc1ccc(CCNC(=O)CSCC(=O)Nc2cc(S(C)(=O)=O)ccc2Cl)cc1	none
O=C(Cn1cccc1C(=O)c1ccccc1)NCCC1=CCCCC1	NRP1-CendR mod 23
Cc1cccnc1NC(=O)c1ccc(Cl)c(S(=O)(=O)N2CCCCCC2)c1	none
CC(CN1CCCCC1)OC(=O)c1ccc(Cl)cc1Cl (centres undefined)	NRP1-CendR mod 22
CCOC(=O)N1CCN(c2nc3ccc(C(=O)c4ccccc4)cc3n3cnnc23)CC1	none
CCN1C[C@@H]2[C@@H]3C(=O)N(C)C(=O)[C@@H]3[C@](Cc3ccccc3)(C1=O)N2C(=O)c1ccccc1	none (no result: VLA-4 inh, APOBEC3A inh, A3G deaminase, MIN6 prolif)
COc1ccc(C(=O)N2c3ccccc3C(=O)OC2c2ccc3c(c2)OCO3)cc1 (centres undefined)	NRP1-CendR mod 21
CN(CCNC(=O)c1cccc(N2CCCC2=O)c1)Cc1ccccc1	NRP1-CendR mod 17.6
O=C(NCc1ccccc1Cl)c1cccc(NC(=O)c2ccccc2)c1	NRP1-CendR mod 18.3
COc1cccc(-n2cnnc2SCC(=O)NC2CC2)c1	none
CCN1CCN(c2ncc(C(=O)N3CCN(c4ccccc4OC)CC3)c3ccccc23)CC1	NRP1-CendR mod 22 (no result: VLA-4 inh, APOBEC3A inh, A3G deaminase, MIN6 prolif)
CCCc1nnc(NC(=O)CCCN2C(=O)c3ccccc3C2=O)s1	NRP1-CendR mod 29
COc1ccc(C2=Nc3ccccc3NC(=O)C2N(C(=O)c2cnc(C)cn2)c2ccc(N3CCOCC3)cc2)cc1 (centres undefined)	NRP1-CendR mod 22 (no result: VLA-4 inh, APOBEC3A inh, A3G deaminase, MIN6 prolif)
O=C(O)C1C2CCC(O2)C1C(=O)Nc1ccc(Br)cc1F (centres undefined)	none (no result: APOBEC3A inh, A3G deaminase, MIN6 prolif)
CCCCCC(C)NC(=S)NC(=O)c1cc(S(=O)(=O)N2CCOCC2)ccc1C (centres undefined)	NRP1-CendR mod 26
Cc1csc(=O)n1CCC(=O)OCC(=O)Nc1ccc(C(N)=O)cc1	NRP1-CendR mod 23
Cc1nn(C)c(-c2n[nH]c(=S)n2Cc2ccco2)c1Cl	none
CC1CCC(NC(=O)c2ccc(COc3ccccc3)o2)CC1 (centres undefined)	none
COc1ccccc1CNCc1cccc(Oc2ccccc2)c1	none
O=C(CSc1ncnc2ccccc12)NCc1ccc2c(c1)OCO2	MIN6 prolif 7.7
Cn1c(=O)c2[nH]c(CCNC(=O)c3ccccc3)nc2n(C)c1=O	NRP1-CendR mod 18.4 (no result: VLA-4 inh, APOBEC3A inh, A3G deaminase, MIN6 prolif)
CC(C)(C)OC(=O)NCc1ccc(CNC(=O)c2nc[nH]c2C(=O)N2CCc3ccccc3C2)cc1	NRP1-CendR mod 35
CSc1ccc(C2=CC(=O)C[C@H](c3ccc(Cl)cc3)C2)cc1	NRP1-CendR mod 28
